Source: PubChem BioAssay (NCATS)
Results filed as inconclusive are left out. A call without a number means that no potency is given here. Values without a mark were called inactive. Active and inactive are the calls of the source. The call rests on the fitted dose curve; in most records, active means well fitted inhibition curve with a large enough effect; inconclusive means small, poorly fitted or top-dose-only effect; inactive means flat fitted curve, though single readings scatter.
Potency means the concentration at half of the fitted maximal effect.

The molecules below were run against Glutathione peroxidase 1 (Homo sapiens) (UniProt P07203) (assay: Primary qHTS Assay for Inhibitors of Recombinant Selenoprotein Glutathione Peroxidase 1 (GPX1) (AID 1845191; further: nearly all actives have a fitted effect of over 65% in size)). Conditions: recombinant GPX1, GR-coupled NADPH fluorescence, 15 min; series mostly up to 48.8 µM.
Chain of Glutathione peroxidase 1 (Homo sapiens) (P07203 whole entry, looked up): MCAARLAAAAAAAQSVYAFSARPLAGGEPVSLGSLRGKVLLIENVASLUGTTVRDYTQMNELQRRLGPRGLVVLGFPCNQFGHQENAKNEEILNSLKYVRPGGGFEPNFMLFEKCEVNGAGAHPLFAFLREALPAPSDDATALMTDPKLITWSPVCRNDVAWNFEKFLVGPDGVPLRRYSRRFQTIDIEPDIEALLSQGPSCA
In short: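 GPX1 10 nM, GR 100 nM, GSH 1 mM, NADPH 0.5 mM, CHP 0.5 mM (final). 30-min cpd preincubation, RT. Ex340/Em450 read t=0, t=15 min.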
For Cc1cc(=O)c(C(=O)N[C@@H](C(=O)N[C@@H]2C(=O)N3C(C(=O)O)=C(CSc4nnnn4C)CS[C@H]23)c2ccc(O)cc2)c[nH]1, the Potency was 12.8 µM (active).
O=S(=O)(O)CCCS(=O)(=O)O was tested, and the Potency was “inactive”.
With Cc1cc(O)c2c(c1)O[C@@]1(C)CC[C@H]3C(C)(C)CCCC34CO[C@@H]2[C@H]41 (some centres undefined) the Potency was “inactive”.
CCCc1nc(C(C)(C)O)c(C(=O)OCc2oc(=O)oc2C)n1Cc1ccc(-c2ccccc2-c2nn[nH]n2)cc1 was tested, and the Potency was “inactive”.
For Nc1nc(/C(=C/CC(=O)O)C(=O)N[C@@H]2C(=O)N3C(C(=O)O)=CCS[C@H]23)cs1, the Potency was 9.04 µM (active).
In the case of CCCC1C(=O)N2C(N(C)C)=Nc3ccc(C)cc3N2C1=O (centres undefined), the Potency was “inactive”.
Molecule CC(C)(C)CC(C)(C)c1cc(Cc2cc(C(C)(C)CC(C)(C)C)cc(-n3nc4ccccc4n3)c2O)c(O)c(-n2nc3ccccc3n2)c1 has an activity, negative = inhibition of -7.19% [at 4.49 µM].
CCOC(=O)[C@H](CS)NCCN[C@@H](CS)C(=O)OCC was tested, and the Potency was 22.7 µM (active).
With CC(CCc1ccc(O)cc1)NCC(O)c1ccc(O)cc1 (centres undefined) the Potency was “inactive”.
For CN(C)C=Nc1c(I)cc(I)c(CCC(=O)O)c1I, the Potency was “inactive”.
For Cc1cc(-c2ccc(N=Nc3ccc4c(S(=O)(=O)O)cc(S(=O)(=O)O)c(N)c4c3O)c(C)c2)ccc1N=Nc1ccc2c(S(=O)(=O)O)cc(S(=O)(=O)O)c(N)c2c1O, the Potency was “inactive”.
With C[C@@H]1O[C@@H]1P(=O)(O)O the Potency was 11.1 µM (active).
For CC(C)(O/N=C(\C(=O)N[C@@H]1C(=O)N2C(C(=O)[O-])=C(C[n+]3ccccc3)CS[C@H]12)c1csc(N)n1)C(=O)O, the Potency was 7.85 µM (active).
CC1(O)CCC(C(C)(C)O)CC1 (centres undefined) was tested, and the Potency was “inactive”.
For C[N@+]12CCCC[C@@H]1CCC(=C(c1cccs1)c1cccs1)C2, the Potency was “inactive”.
O=C(O)CCC/C=C\C[C@@H]1[C@@H](/C=C/[C@@H](O)COc2cccc(Cl)c2)[C@H](O)C[C@@H]1O was tested, and the Potency was “inactive”.
With COc1cc(C)c(/C=C/C(C)=C/C=C/C(C)=C/C(=O)O)c(C)c1C the Potency was “inactive”.
In the case of CO/N=C(\C(=O)N[C@@H]1C(=O)N2C(C(=O)O)=C(CSc3nnnn3C)CS[C@H]12)c1csc(N)n1, the Potency was 11.4 µM (active).
CCOC(=O)C1=C(COCCN)NC(C)=C(C(=O)OC)C1c1ccccc1Cl (centres undefined) was tested, and the Potency was “inactive”.
In the case of CSc1nc2cc(Oc3cccc(Cl)c3Cl)c(Cl)cc2[nH]1, the Potency was “inactive”.
For NC[C@@H]1CC[C@@H](N)[C@@H](O[C@H]2[C@H](O)[C@@H](O[C@H]3O[C@H](CO)[C@@H](O)[C@H](N)[C@H]3O)[C@H](N)C[C@@H]2N)O1, the Potency was “inactive”.
NC[C@@H]1O[C@H](O[C@H]2[C@@H](O)[C@H](O[C@@H]3[C@@H](O)[C@H](N)C[C@H](N)[C@H]3O[C@H]3O[C@H](CO)[C@@H](O)[C@H](O)[C@H]3N)O[C@@H]2CO)[C@H](N)[C@@H](O)[C@@H]1O was tested, and the outcome was “inactive [at 0.4 µM]”.
In the case of CN(C)CCC=C1c2ccccc2C(C)(C)c2ccccc21, the Potency was “inactive”.
In the case of C/C=C/C=C/C(=O)O, the Potency was “inactive”.
For CC(C)[C@@H](C)/C=C/[C@@H](C)[C@H]1CC[C@H]2/C(=C/C=C3\C[C@@H](O)CC[C@@H]3C)CCC[C@]12C, the Potency was “inactive”.
With O=C(O)c1cc(N=Nc2ccc(O)c(C(=O)O)c2)ccc1O the Potency was “inactive”.
CCCOc1cc(N)ccc1C(=O)OCCN(CC)CC was tested, and the Potency was “inactive”.
For C=CC1=C(C(=O)O)N2C(=O)[C@@H](NC(=O)/C(=N\O)c3csc(N)n3)[C@H]2SC1 (stereo in doubt), the Potency was 11.4 µM (active).
For CC(C)Cc1ccc([C@@H](C)C(=O)NS(C)(=O)=O)cc1, the Potency was “inactive”.
In the case of CC(/C=C/C=C(\C)C(=O)O[C@@H]1O[C@H](CO[C@@H]2O[C@H](CO)[C@@H](O)[C@H](O)[C@H]2O)[C@@H](O)[C@H](O)[C@H]1O)=C\C=C\C=C(C)\C=C\C=C(/C)C(=O)O[C@@H]1O[C@H](CO[C@@H]2O[C@H](CO)[C@@H](O)[C@H](O)[C@H]2O)[C@@H](O)[C@H](O)[C@H]1O, the Potency was “inactive”.
CC(CN(C)C)CN1c2ccccc2Sc2ccc(C(F)(F)F)cc21 (centres undefined) was tested, and the Potency was “inactive”.
For CCOC(=O)Cc1ccc(-c2ccccc2)cc1, the Potency was “inactive”.
For O=C1c2ccccc2C(=O)c2c1ccc(O)c2O, the Potency was “inactive”.
For OCCOCCOCCO, the Potency was “inactive”.
